The panel holds about 83,000 compounds, 20% with a hit somewhere; the sample as a whole holds those more often.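 The endpoint reported here, percent growth, reads 100 for growth as untreated, 0 for no net growth and -100 for all cells dead.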 A number with no mark means an inactive call. Active and inactive are the calls of the source. The calls were made as follows: active = growth percent below 10; inactive = the rest.

Among the test systems are HCT-15 colon; HT29 colon; SNB-75 CNS; SNB-19 CNS; U251 CNS; PC-3 prostate; SK-MEL-5 melanoma; UACC-62 melanoma; LOX IMVI melanoma; SK-MEL-28 melanoma; SK-MEL-2 melanoma; EKVX NSCLC; SN12C renal; UO-31 renal; TK-10 renal; ACHN renal; CAKI-1 renal; A498 renal; CCRF-CEM leukemia; MOLT-4 leukemia.
Experiment in all cases: NCI-60 one-dose screen, 48 h (100 = growth as untreated, 0 = no growth, -100 = all killed)
Common to all, as to conditions: 10 µM unless noted

On to `Nc1nnc2cc(Cl)ccc2n1`, for which the growth in the assay on HCT-15 colon was 94.2%; in the assay with HT29 colon, 119%; in the assay with SNB-75 CNS, 91.6%; in the assay with SNB-19 CNS it was 104%; in the assay with U251 CNS it was 98.4%; in the assay with PC-3 prostate it was 77%. For the same compound, the growth with SK-MEL-5 melanoma was 102%; with UACC-62 melanoma, 93.1%; in the assay with LOX IMVI melanoma, 87.9%; in the assay on SK-MEL-28 melanoma, 114%; with SK-MEL-2 melanoma, -25.9% (active); with EKVX NSCLC it was 112%. Further, the growth was 90.1% in the assay with SN12C renal; 89.8% in the assay with UO-31 renal; 136% with TK-10 renal; 89.9% with ACHN renal; 112% in the assay on CAKI-1 renal; 54% in the assay on A498 renal. Also, the growth in the assay on CCRF-CEM leukemia was 87.7%; in the assay on MOLT-4 leukemia it was 111%.
`Nc1c(C(=O)Nc2ccc(Cl)cc2)cc(-c2nc3ccccc3s2)c(=O)n1NS(=O)(=O)c1ccc(Cl)cc1`: the growth with HCT-15 colon is 96.7%; in the assay with HT29 colon it was 104%; in the assay on SNB-75 CNS, 84.1%; in the assay on SNB-19 CNS, 99.8%; in the assay with U251 CNS, 104%; with PC-3 prostate it was 104%. For the same compound, the growth with SK-MEL-5 melanoma was 96.4%; with UACC-62 melanoma it was 89.8%; in the assay with LOX IMVI melanoma, 99.3%; in the assay on SK-MEL-28 melanoma, 109%; with SK-MEL-2 melanoma it was 102%; with EKVX NSCLC, 85.8%. Besides, the growth with SN12C renal is 95%; in the assay on UO-31 renal it was 85.9%; in the assay with TK-10 renal, 147%; with ACHN renal, 103%; in the assay on CAKI-1 renal, 86.4%; in the assay with CCRF-CEM leukemia, 97.6%. The growth in the assay with MOLT-4 leukemia is 91.5%.
Turning to `CCOC(=O)C1=C(C)NC(C)=C(C(=O)OCC)C1c1cc(Br)c(O)c(OC)c1`, the growth was 30.9% in the assay on HCT-15 colon; 71.4% in the assay with HT29 colon; 8.16% (active) in the assay on SNB-75 CNS; 45.2% with SNB-19 CNS; 33.1% in the assay on U251 CNS; 32.6% in the assay with PC-3 prostate. The growth in the assay with SK-MEL-5 melanoma is 19.5%; in the assay with UACC-62 melanoma, 48.8%; in the assay with LOX IMVI melanoma, 36.7%; with SK-MEL-28 melanoma, 47.5%; in the assay with SK-MEL-2 melanoma it was -7.22% (active); in the assay with EKVX NSCLC it was 42.5%. The growth with SN12C renal was 48.5%; in the assay on UO-31 renal, 40.3%; in the assay on TK-10 renal it was 34.1%; in the assay with ACHN renal, 61.3%; in the assay with CAKI-1 renal, 30.1%; in the assay with CCRF-CEM leukemia it was 19.9%. For the same compound, the growth in the assay with MOLT-4 leukemia is 44.8%.
In the case of `O=C(Nc1ccc2cc3ccc(NC(=O)NC4CCCCC4)cc3nc2c1)NC1CCCCC1`, the growth in the assay with HCT-15 colon was 111%; in the assay with HT29 colon it was 82.7%; in the assay with SNB-75 CNS, 58.6%; in the assay on SNB-19 CNS it was 78.9%; in the assay with U251 CNS, 56.2%; in the assay on PC-3 prostate, 83.7%. For the same compound, the growth with SK-MEL-5 melanoma was 107%; in the assay on UACC-62 melanoma it was 87.8%; with LOX IMVI melanoma, 63%; with SK-MEL-28 melanoma it was 79%; with SK-MEL-2 melanoma, 97.3%; in the assay on EKVX NSCLC, 95.1%. The growth in the assay on SN12C renal was 88.2%; in the assay with UO-31 renal, 89.1%; in the assay on TK-10 renal, 100%; in the assay on ACHN renal, 100%; in the assay with CAKI-1 renal, 93.3%; in the assay on CCRF-CEM leukemia, 25.1%. The growth in the assay on MOLT-4 leukemia is 9.49% (active).
As to `CCSc1ccc2c(c1)N(CCCN1CCN(C)CC1)c1ccccc1S2`, the growth with HCT-15 colon is 2.48% (active); in the assay on HT29 colon it was -14.7% (active); in the assay with SNB-75 CNS it was 28.3%; with SNB-19 CNS it was 68.8%; in the assay with U251 CNS, 36.2%; in the assay with PC-3 prostate, 51.9%. The growth was -98.7% (active) with SK-MEL-5 melanoma; -43% (active) with UACC-62 melanoma; -82.5% (active) with LOX IMVI melanoma; -85.2% (active) in the assay with SK-MEL-28 melanoma; 69% in the assay with SK-MEL-2 melanoma; 59.3% with EKVX NSCLC. For the same compound, the growth in the assay with SN12C renal was 57.6%; in the assay on UO-31 renal it was 9.67% (active); in the assay with TK-10 renal, 55.6%; with ACHN renal it was 43.5%; in the assay on CAKI-1 renal, 50%; in the assay with CCRF-CEM leukemia it was 27.9%. The growth in the assay with MOLT-4 leukemia was 18.5%.
`NC(=S)N/N=C(/c1ccccc1)c1ccccc1N`: the growth is 84.7% in the assay on HCT-15 colon; 54.8% in the assay with HT29 colon; 101% with SNB-75 CNS; 101% with SNB-19 CNS; 95.6% in the assay on U251 CNS; 67.3% in the assay with PC-3 prostate. Further, the growth is 92.3% in the assay with SK-MEL-5 melanoma; 93.9% with UACC-62 melanoma; 96.1% in the assay with LOX IMVI melanoma; 109% in the assay with SK-MEL-28 melanoma; 103% in the assay on SK-MEL-2 melanoma; 66.1% with EKVX NSCLC. Besides, the growth is 85% in the assay with SN12C renal; 62.8% in the assay on UO-31 renal; 103% in the assay with TK-10 renal; 90.6% in the assay on ACHN renal; 80.9% in the assay on CAKI-1 renal; 60.2% with CCRF-CEM leukemia. Also, the growth in the assay on MOLT-4 leukemia is 52.7%.
As for `O=C1/C(=C\c2cn(Cc3ccccc3)c3ccc(Br)cc23)c2ccccc2N1c1c(Cl)cccc1Cl`, the growth with HCT-15 colon is 102%; with HT29 colon, 101%; in the assay with SNB-75 CNS, 76.4%; in the assay with SNB-19 CNS, 90.9%; in the assay with U251 CNS, 96.4%; in the assay on PC-3 prostate, 78%. The growth is 104% with SK-MEL-5 melanoma; 98.4% in the assay on UACC-62 melanoma; 88.8% with LOX IMVI melanoma; 107% with SK-MEL-28 melanoma; 101% in the assay on SK-MEL-2 melanoma; 89.2% with EKVX NSCLC. The growth with SN12C renal was 97.7%; in the assay with UO-31 renal, 87.3%; with TK-10 renal, 102%; in the assay with ACHN renal, 104%; in the assay with CAKI-1 renal, 83%; with CCRF-CEM leukemia, 96.8%. The growth in the assay on MOLT-4 leukemia is 95.8%.

The values are drawn from PubChem BioAssay (NCI).
